High-throughput results (PubChem BioAssay)
FAS TE block = FAS thioesterase (human) inhibition | P49327 | recombinant FAS-TE, OMFH fluorogenic substrate, fluorescence endpoint | inhibition, % at 15 µM | 0.67% of 360,000 active;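 active = compounds whose normalised, plate-corrected inhibition of enzyme fluorescence in the single-dose primary screen is 50% or more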;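 also: 0% = DMSO with enzyme and 100% = substrate without enzyme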
KLK7 zymogen act = activates the human kallikrein-7 zymogen; P49862; purified proKLK7, EDANS-DABCYL substrate fluorescence; 100% is mature enzyme control, 0% vehicle; activation, % at 7 µM; 0.9% of 370,000 active; AID 652039;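 active = activation above the mean of all tested compounds plus 3 SD, computed per campaign excluding outliers beyond control limits, cut at about 13% in these data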
ADAM10 inh = inhibitors of human ADAM10 | O14672 | recombinant ADAM10, EDANS/DABCYL FRET peptide cleavage, 3 h | inhibition, % at 7 µM | 0.62% of 370,000 active;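 active = inhibition above a per-campaign cutoff equal to the mean of compounds falling between control-based bounds plus 3 SD, cut at about 20% in these data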;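 also: 0% = DMSO wells while the 100% control is not disclosed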
Target sequence (O14672 214-748 limits assumed): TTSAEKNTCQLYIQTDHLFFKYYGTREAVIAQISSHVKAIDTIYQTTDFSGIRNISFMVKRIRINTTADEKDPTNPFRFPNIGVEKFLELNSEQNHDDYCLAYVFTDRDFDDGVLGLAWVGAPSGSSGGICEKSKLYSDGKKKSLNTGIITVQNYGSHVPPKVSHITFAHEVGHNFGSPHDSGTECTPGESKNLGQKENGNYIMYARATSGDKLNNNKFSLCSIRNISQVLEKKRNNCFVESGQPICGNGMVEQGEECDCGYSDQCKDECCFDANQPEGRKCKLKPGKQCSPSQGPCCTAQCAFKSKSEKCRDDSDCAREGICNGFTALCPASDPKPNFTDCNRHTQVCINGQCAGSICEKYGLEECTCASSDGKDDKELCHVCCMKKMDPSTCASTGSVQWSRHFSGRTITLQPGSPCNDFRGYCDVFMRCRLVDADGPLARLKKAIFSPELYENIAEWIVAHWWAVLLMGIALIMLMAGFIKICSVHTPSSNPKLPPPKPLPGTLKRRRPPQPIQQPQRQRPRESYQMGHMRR
ADAM17 inh = inhibitors of human ADAM17; recombinant ADAM17, EDANS/DABCYL FRET peptide cleavage; inhibition, % at 6.95 µM; 0.83% of 370,000 active; AID 720648;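 active = inhibition above the mean of compounds lying between control limits plus 3 SD, set per campaign, cut at about 8.5% in these data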;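 also: 0% = DMSO-only wells as the low control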
NR3A LBD binder = modulators (binders) of human NR3A ligand-binding domain | NR3A LBD differential scanning fluorimetry, Tm shift; 0% = protein alone, 100% = glycine-bound protein | Tm shift relative to glycine control, % at 25 µM | 2.5% of 340,000 active | AID 1259313;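 active = melting temperature shift of at least 10% of the positive control shift, at one fixed dose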
FAS-TE inh conf = FAS thioesterase (human) inhibition, confirmation | 45% of 2,300 active | inhibition, % at 15 µM | recombinant FAS-TE, OMFH fluorogenic substrate, fluorescence | shares compounds with FAS TE block;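 active = compounds inhibiting the enzyme by at least 50% at 15 µM in any one of the replicates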;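 also: 0% = enzyme with DMSO only and 100% = wells lacking enzyme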
Active calls of the source: *; x = no result shown. Compounds with a hit are over-represented: about 4.6% of the library has one in this group of screens.

SMILES	FAS TE block	KLK7 zymogen act	ADAM10 inh	ADAM17 inh	NR3A LBD binder	FAS-TE inh conf
CS(=O)(=O)c1ccc(C(=O)OCC#CCSc2nnc(-c3cccc4ccccc34)o2)cc1	x	x	-12	-8	x	x
Cc1cccc(C)c1Cn1c(C)c(C(=O)NCc2ccc([N+](=O)[O-])cc2)sc1=O	61*	1	14	4	x	62*
CN(C(=O)c1cccc(NC(=O)Cc2ccc(NC(=O)C3CCN(S(=O)(=O)c4cccc([N+](=O)[O-])c4)CC3)cc2)c1)C1CCCCC1	52*	-1	11	3	7	25
O=C(Nc1ccc(Cc2ccncc2)cc1)c1cccc([N+](=O)[O-])c1	66*	0	8	3	-2	70*
COc1cc(/C=C/C(=O)OCC(=O)Nc2sc3c(c2C#N)CCC(C)C3)ccc1OCC#N (stereo unspecified)	64*	0	-7	-2	1	17
CCN(CC)S(=O)(=O)c1ccc(C(=O)NNc2nc(-c3ccccc3)c3cc(Br)ccc3n2)cc1	68*	0	4	0	-2	20
C#CCCN([C@H](C(=O)OC)C(C)CC)S(=O)(=O)c1ccccc1Br (stereo partly specified)	x	1	11	8	x	x
COC(=O)[C@]12C[C@H](CC(=O)N3CCSCC3)C(=O)N(CCc3ccc(OC)c(OC)c3)C1=C[C@H](C(C)C)O[C@@H]2C1CC1	x	0	-3	-2	x	x
O=C(COC(=O)c1cc([N+](=O)[O-])ccc1N1CCOCC1)Nc1ccc(Cl)cc1	81*	-1	12	6	-8	49*
COC(=O)c1cc([N+](=O)[O-])c(-n2cncn2)c([N+](=O)[O-])c1	57*	0	-2	0	-2	29
COc1ccc(OC)c(/C=C2\N=C(c3ccccc3)OC2=O)c1	61*	-1	-10	-4	5	-38
COC(=O)[C@]12C[C@H](CC(=O)NCCCN3CCCC3=O)C(=O)N(CCc3ccc(OC)c(OC)c3)C1=C[C@H](C1CCCC1)O[C@@H]2C	x	0	2	0	x	x
O=C(c1cc(-c2cccs2)nc2ccccc12)N1CCN(c2ccccc2)CC1	50*	-4	-55	-17	-6	21
N=C1C(c2nc3ccccc3s2)=C(O)CN1Cc1ccccc1	-2	0	3	0	-1	x
O=C(NN1CCOCC1)c1cc(-c2ccc(Br)cc2)nc2ccccc12	0	0	-3	-2	-3	x
O=[N+]([O-])c1nccn1CC(O)CCN1CCOCC1 (stereo unspecified)	x	0	-2	-4	x	x
Cc1ccc2c(c1)C1CS(=O)(=O)N(CCc3ccccc3)CN1C2 (stereo unspecified)	x	0	-3	-5	x	x
O=C1CC(/C=C/c2ccccc2)(C(=O)NC2CCCC2)N1c1ccc(S(=O)(=O)N2CCCC2)cc1 (stereo unspecified)	75*	0	-8	-2	-5	9
COc1ccc(N2C(=O)N3[C@H](c4cccc(C)c4)[C@@H]4C(=O)N(Cc5ccccc5)C(=O)[C@@H]4[C@]3(Cc3ccccc3)C2=O)cc1	x	0	5	0	4	x
C=CCN1C(=O)[C@@H](CC(=O)NCc2ccccc2)[C@]2(C(=O)OCC)CCCCC/C=C/12	x	0	-9	-3	x	x
N#Cc1cc(-c2ccccc2)nc(Oc2ccccc2)n1	69*	0	-4	-3	3	45*
CCN(Cc1nc2cc(Cl)ccc2c(=O)[nH]1)C(=O)COc1ccccc1Cc1ccccc1	26	0	-16	2	2	x
CC(NC(=O)CC(c1ccccc1)c1cc(Cl)ccc1O)c1ccccc1 (stereo unspecified)	50*	0	8	6	-13	48
COc1ccc(CN(C)CCCn2ccc(NC(=O)OCc3ccccc3)nc2=O)cc1OC	0	0	2	0	x	x
COc1cc(OC)c2c(-c3ccccc3)cc(=O)oc2c1C(CC(=O)N1CCN(c2ccccc2)CC1)c1ccc(N(C)C)cc1 (stereo unspecified)	70*	-1	11	1	0	14
SMILES	FAS TE block	KLK7 zymogen act	ADAM10 inh	ADAM17 inh	NR3A LBD binder	FAS-TE inh conf
O=C(N/N=C/c1coc2ccc(Cl)cc2c1=O)c1ccc(O)cc1	65*	0	-3	4	4	37*
CC1C(=O)N(c2ccc(S(=O)(=O)N(C)C)cc2)C1(/C=C/c1ccccc1)C(=O)NC1CCCC1 (stereo unspecified)	61*	0	2	3	28*	33
Cc1cc(C)c(S(=O)(=O)NCc2ccccn2)cc1C	2	-1	-6	-2	1	x
CC(C)C[C@@]12C(=O)N(c3cccc(Cl)c3)C(=O)N1[C@H](c1ccc(Cl)cc1)[C@@H]1C(=O)N(C3CCCCC3)C(=O)[C@@H]12	90*	0	-1	-3	-5	28
O=C(NCCc1ccccc1Cl)[C@@H]1CCCN1C(=O)[C@@H](NS(=O)(=O)c1ccc(F)cc1F)c1ccccc1	x	0	6	3	x	x
CC(CCc1ccccc1)NC(=O)c1cccc([N+](=O)[O-])c1 (stereo unspecified)	62*	1	3	1	-4	70*
Cc1ccc2c(Cl)cc(Cl)c(OCC(=O)Nc3cc(S(=O)(=O)N(C)C)ccc3C)c2n1	52*	0	3	0	-6	2
COc1ccc2cc(/C=N/NC(=O)c3ccc(CN(c4cccc(Cl)c4Cl)S(C)(=O)=O)cc3)c(Cl)nc2c1	69*	1	-160	-36	3	20
O=[N+]([O-])c1c(Nc2ccc(O)cc2)cc(Cl)c2nonc12	60*	0	-7	0	-7	44*
CCn1c(=N)c(S(=O)(=O)c2ccccc2)cc2c(=O)n3ccccc3nc21	55*	3	-161	-57	3	35
Cc1ccccc1NS(=O)(=O)c1ccc2c3c(cccc13)C(=O)N2C	-35	3	-5	-8	2	x
Cc1nn(-c2ccc([N+](=O)[O-])cc2)c2c1C(c1ccc(OC(F)F)cc1)N1C(=N2)C(=O)Nc2ccccc21 (stereo unspecified)	86*	1	1	1	4	15
C#CCNC[C@@H]1CSCCS(=O)(=O)N1	x	-1	-12	-5	x	x
COc1ccc(C(O)c2nc(-c3ccc(F)cc3OC)cs2)cc1 (stereo unspecified)	17	0	7	2	x	x
O=C(NC[C@H]1CCCO1)c1cccc2c1C(=O)c1ccc(-c3ccc(F)cc3OCc3ccccc3)cc1S2(=O)=O	30	-1	11	5	-4	x
C[C@H]1[C@@H](N(C)CC2CCCCC2)CC[C@@]23CCCN2C(=O)CCC[C@@H]13	x	x	-4	-4	x	x
Cc1cc2nc3s/c(=C/c4ccc(-c5ccccc5C(=O)O)o4)c(=O)n3c2cc1C	-56	-1	-5	-4	6	x
CN(Cc1ccccc1)C(=O)c1ccc(NC(=O)Cc2ccc(NC(=O)C3CCN(C(=O)C4CC4)CC3)cc2)cc1	x	0	-4	1	x	x
